Assay [1] has as its target Nucleoprotein (Lymphocytic choriomeningitis virus (strain Armstrong)) (UniProt P09992). The assay is described as follows: qHTS for Inhibitors of the Functional Ribonucleoprotein Complex (vRNP) of Lymphocytic Choriomeningitis Arenaviruses (LCMV): LCMV Primary Screen - GLuc reporter signal (AID 1347086; calls by dose curve; note: potency is the fitted concentration of half-maximal effect; nearly all actives have a fitted effect of over 70% in size). Background: qHTS replaces the single test concentration by a dilution series.

Assay [2] can be described thus: Cytotoxicity counterscreen for inhibitors of SARS-CoV-2 cell entry (AID 1645845; calls by dose curve; note: nearly all actives have a fitted effect of over 50% in size). The method, boiled down: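 ATP-content luminescence (ATPLite 1step, 15 min RT) read after 48 h compound exposure of Expi293F cells stably expressing human ACE2; normalized to cells-only wells and media-only wells.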
On the technique in general: Counterscreens check selectivity or assay interference.

Assay [3] is described as follows: Primary qHTS to identify inhibitors of SARS-CoV-2 cell entry (AID 1645846; calls by dose curve; note: nearly all actives have a fitted effect of over 45% in size). As to conditions: activity change, negative = inhibition: at 57.1 µM (top of the series) unless noted. The procedure, abridged: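 HEK293 cells stably expressing human ACE2, pre-treated 1 h with compound, then infected with MLV particles pseudotyped with Wuhan-Hu-1 spike (C-terminal 19-aa truncation). Luciferase luminescence after 48 h at 37 °C, normalised to spike PP and bald PP.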

Assay [4] deals with Zika virus NS2B-NS3 protease. The assay is described as follows: Primary screen GU AMC qHTS for Zika virus inhibitors (AID 1347154).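 Note: 0% = no-inhibitor control and -100% = no-enzyme control; nearly all actives have a fitted effect of over 70% in size.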 The method, boiled down:
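Fluorogenic AMC-substrate cleavage by noncovalent NS2B-NS3 protease complex (25 nM, pH 8.0 Tris buffer with Tween 20) followed for 15 minutes at room temperature (~20% conversion). Percent inhibition from ex340/em450 signal change, fitted by 4-parameter Hill equation.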

The target in assay [5] is Cytochrome P450 3A4 (Homo sapiens) (UniProt P08684). Put plainly: qHTS Assay for Inhibitors and Substrates of Cytochrome P450 3A4 (AID 884). Note: % is set by controls: 0 for no effect and ±100 for the full control effect; nearly all actives have a fitted effect of over 50% in size. The method, boiled down:
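Luminescent readout of luciferin produced by CYP3A4 (20 nM) dealkylation of Luciferin-PPXE, 25 uM (its KM). NADPH-driven reaction ran 60 min at RT after 10 min compound preincubation; data scaled to 57 uM ketoconazole as 100% inhibition.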

Assay [6] is described as follows: Confirmation and Secondary Assay for Modulators of Hemoglobin Beta Chain Splicing at IVS2 654 locus (AID 910).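 Note: HeLa cells stably carrying EGFP split by mutant beta-globin IVS2-654 intron; per-well total GFP intensity by laser scanning cytometry after 2-day treatment; % of control where 0% means no effect.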 The procedure, abridged:
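Readout: per-well total peak green fluorescence (488 nm ex, 500–520 nm em) from objects 5–250 µm, reflecting correct splicing of an EGFP-654 reporter. Compounds were applied for 2 days at 37 °C to overnight-plated HeLa EGFP-654 cells; controls were DMSO and 500 nM IVS2-654 PNA.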

Assay [7] deals with Ubiquitin carboxyl-terminal hydrolase 1 (Homo sapiens) (UniProt O94782). The assay is described as follows: Inhibitors of USP1/UAF1: Pilot qHTS (AID 504865).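 Note: rhodamine fluorescence freed from ubiquitin-rhodamine substrate followed over time; top concentration of the series differs between compounds; % is set by controls: 0 for no effect and ±100 for the full control effect; nearly all actives have a fitted effect of over 35% in size.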 The method, boiled down:
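USP1/UAF1 complex at 1 nM preincubated 15 min at room temperature with compound, then Ub-Rho substrate added at 150 nM final. Fluorescence (480/540 nm) read kinetically in 50 mM HEPES pH 7.8, 0.5 mM EDTA, 1 mM TCEP, 0.1 mg/ml BSA, 0.01% Tween-20.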

The target in assay [8] is Furin (Homo sapiens) (UniProt P09958). Put plainly: Furin counterscreen qHTS for Zika virus inhibitors (AID 1347149).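 Note: purified recombinant full-length human furin enzyme at 5 nM; fluorescence gain from furin cutting a BOC-RVRR-AMC peptide substrate over 15 min; top concentration of the series differs between compounds; plate controls were no-inhibitor control for no effect and no-enzyme control for full effect; nearly all actives have a fitted effect of over 70% in size.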 The procedure, abridged:
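Counterscreen measures cleavage of 2 microM BOC-RVRR-AMC, below its ~15 microM Km, by 5 nM full-length human furin at pH 7.0 after a 15-min compound preincubation. Inhibition derives from the 15-min fluorescence increase at 37C.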

In assay [9] the test system is Zika virus NS2B-NS3 protease (unlinked). Put plainly: Optimization of GU AMC qHTS for Zika virus inhibitors: Unlinked NS2B-NS3 protease assay (AID 1347151).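 Note: 0% = no-inhibitor control and -100% = no-enzyme control; nearly all actives have a fitted effect of over 80% in size.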 The method, boiled down:
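Noncovalent NS2B hydrophilic domain–NS3 protease complex (25 nM final) in 10 mM Tris-HCl pH 8.0, 0.01% Tween 20; AMC substrate, room temperature 15 min (~20% conversion); fluorescence change normalized, 4-parameter Hill fit.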

Assay [10] is described as follows: Vero cells viability qHTS for Zika virus inhibitors (AID 1347167). Note: % is set by controls: 0 for no effect and ±100 for the full control effect. The procedure, abridged:
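Luminescent ATP readout (CellTiter Glo) after 30 min at 37 degrees C gives viability; cells in DMEM + 4% FBS were treated 24 to 48 hours with compound, following overnight attachment.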

Assay [11] is described as follows: Tertiary RLuc qRT-PCR qHTS assay for Zika virus inhibitors (AID 1347169). Note: potency is the fitted concentration of half-maximal effect; nearly all actives have a fitted effect of over 55% in size. The procedure, abridged:
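Vero cells (1,000/well) infected with recombinant ZIKV-RLuc (Cambodian) at MOI 1-2 after compound addition, 48-72 hrs at 37 degrees C. Live-cell Renilla luciferase substrate added; luminescence read after 1-1.5 hrs.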
(In general: In qPCR the cycle at which signal appears reflects the starting amount.)

Each structure is given as a SMILES string. Inconclusive results are not listed. The source made the active and inactive calls. Unless noted, calls come from the whole dose curve; as a rule, active = well fitted curve in the direction sought with a large enough effect; inconclusive = small, poorly fitted or top-dose-only effect, or another doubt; inactive = no such curve, though single readings can be large; an effect the other way counts as inactive or inconclusive.

Drawing on PubChem BioAssay (NCATS), this text covers Potency, activity change, negative = inhibition and outcome for 5 compounds.

Chain of Furin (Homo sapiens) (P09958 whole entry, looked up): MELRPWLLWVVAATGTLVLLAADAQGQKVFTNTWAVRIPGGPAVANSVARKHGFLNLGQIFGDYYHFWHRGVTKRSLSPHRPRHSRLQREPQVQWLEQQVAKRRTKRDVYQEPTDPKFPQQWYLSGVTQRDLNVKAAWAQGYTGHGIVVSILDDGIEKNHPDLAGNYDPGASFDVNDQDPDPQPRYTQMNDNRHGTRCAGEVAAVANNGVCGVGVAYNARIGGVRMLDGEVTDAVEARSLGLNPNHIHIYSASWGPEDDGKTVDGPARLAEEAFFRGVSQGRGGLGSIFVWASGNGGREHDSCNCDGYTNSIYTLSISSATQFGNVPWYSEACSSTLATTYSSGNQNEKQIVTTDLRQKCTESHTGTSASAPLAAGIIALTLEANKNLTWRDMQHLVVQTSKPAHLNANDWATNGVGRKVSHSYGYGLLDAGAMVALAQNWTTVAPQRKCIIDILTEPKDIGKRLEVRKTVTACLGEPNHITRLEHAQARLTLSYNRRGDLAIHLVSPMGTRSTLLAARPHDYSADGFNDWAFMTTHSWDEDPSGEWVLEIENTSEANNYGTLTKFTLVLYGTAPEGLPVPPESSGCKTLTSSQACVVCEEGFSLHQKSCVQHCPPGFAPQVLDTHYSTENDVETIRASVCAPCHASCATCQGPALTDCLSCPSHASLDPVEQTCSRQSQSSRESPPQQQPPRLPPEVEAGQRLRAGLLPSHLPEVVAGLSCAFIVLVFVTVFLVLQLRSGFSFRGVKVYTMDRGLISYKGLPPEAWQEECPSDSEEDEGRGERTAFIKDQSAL
Chain of Ubiquitin carboxyl-terminal hydrolase 1 (Homo sapiens) (O94782 whole entry, looked up): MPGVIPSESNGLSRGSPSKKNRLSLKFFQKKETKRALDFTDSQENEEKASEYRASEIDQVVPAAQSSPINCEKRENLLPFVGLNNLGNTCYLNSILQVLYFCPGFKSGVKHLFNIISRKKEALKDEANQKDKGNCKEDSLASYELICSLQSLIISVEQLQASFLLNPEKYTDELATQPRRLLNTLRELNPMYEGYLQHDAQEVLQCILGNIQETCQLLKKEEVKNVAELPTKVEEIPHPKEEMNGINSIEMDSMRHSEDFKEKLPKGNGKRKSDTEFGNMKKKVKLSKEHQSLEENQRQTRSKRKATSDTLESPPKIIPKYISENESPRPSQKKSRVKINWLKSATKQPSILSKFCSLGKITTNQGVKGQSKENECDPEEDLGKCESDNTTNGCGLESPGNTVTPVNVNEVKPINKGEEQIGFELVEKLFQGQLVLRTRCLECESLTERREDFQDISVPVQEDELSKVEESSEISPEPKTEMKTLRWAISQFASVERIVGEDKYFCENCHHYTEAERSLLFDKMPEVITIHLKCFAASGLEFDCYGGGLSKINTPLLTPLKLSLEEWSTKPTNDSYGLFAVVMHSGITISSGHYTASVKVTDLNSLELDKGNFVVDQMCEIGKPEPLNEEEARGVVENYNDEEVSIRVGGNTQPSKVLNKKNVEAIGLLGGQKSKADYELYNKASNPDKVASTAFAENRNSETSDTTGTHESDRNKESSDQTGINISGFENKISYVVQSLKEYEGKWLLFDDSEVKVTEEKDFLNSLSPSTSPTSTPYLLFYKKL
Chain of Nucleoprotein (Lymphocytic choriomeningitis virus (strain Armstrong)) (P09992 whole entry, looked up): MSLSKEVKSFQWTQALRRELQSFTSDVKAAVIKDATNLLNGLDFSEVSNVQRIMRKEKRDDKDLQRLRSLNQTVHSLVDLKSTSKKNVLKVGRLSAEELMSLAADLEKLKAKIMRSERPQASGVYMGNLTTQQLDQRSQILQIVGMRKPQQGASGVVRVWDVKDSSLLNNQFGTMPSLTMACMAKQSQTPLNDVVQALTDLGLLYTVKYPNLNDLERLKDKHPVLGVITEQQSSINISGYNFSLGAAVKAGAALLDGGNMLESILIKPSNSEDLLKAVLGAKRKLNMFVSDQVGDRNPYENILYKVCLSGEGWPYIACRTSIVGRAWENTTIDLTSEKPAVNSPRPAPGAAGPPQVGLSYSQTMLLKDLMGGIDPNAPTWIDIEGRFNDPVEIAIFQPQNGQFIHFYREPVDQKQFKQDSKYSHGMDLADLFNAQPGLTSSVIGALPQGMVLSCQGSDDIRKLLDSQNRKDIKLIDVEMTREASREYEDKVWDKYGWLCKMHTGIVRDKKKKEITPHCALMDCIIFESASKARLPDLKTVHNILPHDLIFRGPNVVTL
Chain of Cytochrome P450 3A4 (Homo sapiens) (P08684 whole entry, looked up): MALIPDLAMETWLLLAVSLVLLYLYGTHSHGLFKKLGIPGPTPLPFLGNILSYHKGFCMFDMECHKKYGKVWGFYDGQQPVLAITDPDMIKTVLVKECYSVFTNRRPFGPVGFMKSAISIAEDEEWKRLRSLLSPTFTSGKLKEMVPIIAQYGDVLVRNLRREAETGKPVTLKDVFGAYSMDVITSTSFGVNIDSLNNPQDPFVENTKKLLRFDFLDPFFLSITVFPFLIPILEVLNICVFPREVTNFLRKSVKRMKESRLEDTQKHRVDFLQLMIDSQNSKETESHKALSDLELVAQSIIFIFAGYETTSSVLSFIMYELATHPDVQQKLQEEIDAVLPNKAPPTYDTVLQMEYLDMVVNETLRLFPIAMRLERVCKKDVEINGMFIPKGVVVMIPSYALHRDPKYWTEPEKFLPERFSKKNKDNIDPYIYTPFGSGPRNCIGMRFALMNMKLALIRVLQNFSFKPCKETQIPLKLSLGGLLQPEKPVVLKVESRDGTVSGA

For `Cc1ccc2c(=O)c3cccc(CC(=O)O)c3oc2c1C`, the Potency in assay [1] was 38.5 µM (active). Further, the Potency result in [2] was “inactive”. Further, in [3], the activity change, negative = inhibition is -28.2%.

Consider `CC1CCC2C(C)C(=O)OC3O[C@]4(C)CCC1[C@@]32OO4` (some centres not stated), for which the Potency result in assay [4] is “inactive”.

For `COC1C(O)C(C)O[C@@H](OC2CC[C@@]3(C)C4CC[C@]5(C)C(C6=CC(=O)OC6)CC[C@@]5(O)C4CC[C@@H]3C2)C1O` (some centres not stated), the Potency entry in assay [5], in assay [6], in assay [7], in assay [8] and in assay [10] was “inactive” in each case. In addition, in assay [9], the outcome was inactive. The Potency in [11] was 65.8 nM (active).

Regarding `O=C(/C=C/c1ccc(Cl)cc1)N[C@@]12CCC(=O)[C@@H]3Oc4c(O)ccc5c4[C@@]31CCN(CC1CC1)C2C5`, the Potency result in assay [4] is “inactive”.

Take `C[C@H]1O[C@@H](O[C@H]2[C@@H](O)C[C@H](O[C@H]3[C@@H](O)C[C@H](O[C@H]4CC[C@]5(C)C6CC[C@]7(C)[C@@H](C8=CC(=O)OC8)CC[C@]7(O)C6CC[C@@H]5C4)O[C@@H]3C)O[C@@H]2C)C[C@H](O)[C@@H]1O` (some centres not stated): the Potency result in [8], in [4] and in assay [10] was “inactive” each time. Moreover, the outcome in assay [9] was inactive. For the same compound, the Potency in assay [11] was 147 nM (active).
